Rows were chosen to be rich in hits. Some 12% of all compounds tested hit in one or more screens of this group.
CHOP inhibitor: inhibitors of CHOP promoter induction, primary screen, cell-based, unfolded protein response, luciferase reporter. AID 2732, 2010. inhibition, % at 10 µM. actives 3.8% (n = 220,000). CHO-K1 CHOP-promoter luciferase, tunicamycin-induced, 15-18 h;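 active means compounds that reduced the stress-induced luciferase reporter signal by more than about 70% of percent inhibition, limit read from the data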;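 further: 0% = tunicamycin plus vehicle and 100% = wells without tunicamycin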
Arbovirus inh: antivirals against arbovirus infection, primary screen, cell-based, full library, 10K replicate subset. arbovirus infection cell-based antiviral screen. inhibition, % at 10 µM. actives 0.37% (n = 200,000). AID 1251, 2008; in the data active means inhibition above about 30%
L major viab: Leishmania major promastigote growth inhibition, primary screen; Leishmania major promastigotes, resazurin fluorescence viability; inhibition, % at 10 µM; actives 9% (n = 200,000); AID 1063, 2008; in the data active means inhibition above about 50%;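 further: promastigotes grown with compound for 44 hours at 28 °C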
WT yeast gro inh: growth inhibition of WT strain, primary screen, mitochondrial fusion inhibitor project, WT and mutant strains, chemical genetic | mitochondrial fusion phenotypic screen | actives 2.1% (n = 190,000) | inhibition, % at 10 µM; in the data active means inhibition above about 58%; tested in S. cerevisiae
The depositor's hits bear a star; / = no result shown.

SMILES | CHOP inhibitor | Arbovirus inh | L major viab | WT yeast gro inh
O=C(Nc1nc2ccccc2s1)C1CCN(S(=O)(=O)c2cc([N+](=O)[O-])ccc2Cl)CC1 | 82.6* | / | / | /
O=[N+]([O-])c1ccc(Sc2ccccn2)nc1 | 18.8 | / | / | /
CCOC(=O)c1[nH]c2cc(OC)c(OC)cc2c1NC(=O)CN(C)C1CCCCC1 | / | -11.2 | 60.6* | 18.8
COc1ccc(Oc2nc3ccccc3n3cccc23)cc1 | 6.5 | -4.8 | -6.3 | 11.5
Cc1cc(NC(=O)c2ccoc2C)no1 | -1.3 | -1.2 | -4.8 | -7.3
COc1cc(/C=C/c2ccc3cccc([N+](=O)[O-])c3n2)ccc1OCC#N | 25.9 | 6.0 | 5.9 | 14.6
CCCCSc1nnc(CNC(=O)C23CC4CC(CC(C4)C2)C3)n1Cc1ccccc1 | 85.4* | -4.7 | 27.2 | 58.5*
O=C(O)CCC(=O)NNc1nc2ccccc2nc1-c1ccccc1 | 17.5 | 1.1 | -1.9 | -9.8
O=C(COc1ccc2ccccc2c1)Nc1ccc(S(=O)(=O)N2CCCCCC2)cc1 | 50.5 | -7.0 | -7.3 | 6.6
CCCn1cc(CN2CCCC(C(=O)c3cccc(OC(C)C)c3)C2)c(C)n1 (configuration not stated) | 11.8 | 0.0 | 73.8* | 11.8
COCCNC(=O)/C(C#N)=C/c1cccc(/C=C(\C#N)C(=O)NCCOC)c1 | -37.3 | 1.3 | 99.2* | -14.4
N#C/C(=C\Nc1ccc2c(c1)OCCO2)c1nc2ccccc2[nH]1 | 74.3* | 8.7 | 18.3 | -6.0
CCOc1ccc(OCC(=O)Nc2ccc(S(N)(=O)=O)cc2)cc1 | 10.2 | -6.4 | -3.2 | -2.4
Cc1ccc(Oc2nc(CN3CCOCC3)nc3sc4c(c23)CCC(C)C4)cc1C (configuration not stated) | -17.8 | -38.6 | 96.9* | 65.4*
COc1ccc(NC(=O)CSc2nc3ccccc3n2-c2ccccc2)c([N+](=O)[O-])c1 | 14.9 | 1.6 | 69.9* | -12.7
Cc1ccc(C)c(Cn2c(=O)n(CCC(=O)NCc3ccco3)c(=O)c3ccccc32)c1 | 83.0* | -17.8 | -1.9 | 56.4
c1ccc2c(c1)NC1(CCCCCC1)n1c-2nc2ccccc21 | 6.0 | -1.8 | 27.9 | 12.0
O=C(CCN1CCc2ccccc2C1)c1ccc2c(c1)OCCO2 | -23.8 | -43.2 | 100.5* | 0.6
O=C(Cn1cnc2ccccc21)N/N=C/c1ccccn1 | -5.3 | -3.7 | -5.0 | -5.4
CC1CCN(CCCCOc2ccccc2Br)CC1 | 32.1 | -9.3 | 99.5* | 19.9
CC1CCN(S(=O)(=O)c2ccc(Cl)cc2Br)CC1 | 78.1* | -2.2 | 3.6 | 24.7
O=C(O)c1ccccc1C(=O)Nc1ccc(Oc2cccc3ccccc23)cc1 | 77.9* | 26.7 | -5.8 | -22.4
CC(C)(C)OC(=O)N[C@@H](Cc1ccccc1)c1nnc(SCC(=O)O)o1 | 20.0 | 16.0 | -5.7 | -2.8
COc1ccc(S(=O)(=O)N(CCc2ccccc2)CC(=O)N/N=C/c2ccc3c(c2)OCO3)cc1 | 33.0 | -4.4 | 98.5* | 12.4
CCOC(=O)c1cnc(-n2nc(C)cc2C)nc1Nc1ccc(C)cc1 | -15.2 | 4.3 | 5.3 | 46.0
SMILES | CHOP inhibitor | Arbovirus inh | L major viab | WT yeast gro inh
Cc1ccc(N(C)C(=O)c2ccc3c(Cl)c4c(nc3c2)CCC4)cc1C | 57.6 | -33.1 | 16.3 | 82.7*
CC1(C)CC(=O)C(/C=N/c2ncccc2C(=O)O)=C(O)C1 | 77.7* | 4.5 | -1.5 | 7.7
CC(=O)Nc1cccc(C(=O)/C=C/c2ccc[nH]2)c1 | -15.3 | / | / | /
CCOc1ccc(NC(=O)CN2CCN(S(=O)(=O)c3ccc(Cl)cc3)CC2)cc1 | 19.2 | -11.9 | -6.0 | 3.4
S=C(NCCC(c1ccccc1)c1ccccc1)Nc1ccc(Cl)cc1 | 78.0* | -36.8 | 16.4 | -11.1
CCCC(=O)NC(Nc1ccccc1F)C(Cl)(Cl)Cl (configuration not stated) | 22.7 | 0.2 | 10.4 | 4.1
Cc1cc(C)n(CC(O)CN(c2ccccc2)S(=O)(=O)c2ccccc2)n1 (configuration not stated) | 12.3 | 11.1 | 0.0 | -7.5
C=CCN(CC=C)S(=O)(=O)c1ccc2nc(NC(=O)C3CCCO3)sc2c1 (configuration not stated) | 14.6 | -15.9 | 68.0* | -7.6
OCCC1CN(Cc2cccc3nccnc23)CCN1Cc1ccc(F)cc1 (configuration not stated) | -14.1 | / | / | /
CC(=O)Nc1ccc(NC(=O)[C@@H]2CCCN2S(=O)(=O)c2ccc3c(c2)OCCO3)cc1 | -8.8 | 17.9 | -2.2 | 8.0
c1ccc(COc2ccc(OCCn3cncn3)cc2)cc1 | -8.1 | -2.4 | -4.9 | 24.9
CCN(C(=O)COc1cccc2cccnc12)C1CCS(=O)(=O)C1 (configuration not stated) | -14.1 | 19.8 | -5.9 | -8.9
CCOC(=O)c1cnc2c(ccc3ccccc32)c1NCCO | 20.6 | -16.4 | 40.6 | 32.1
Cc1ccccc1NC(=O)COC(=O)c1ccc(S(C)(=O)=O)c([N+](=O)[O-])c1 | 103.0* | -2.5 | -5.7 | -1.1
CC(CN1CCOCC1)OC(=O)C(C)(c1ccccc1)c1ccccc1 (configuration not stated) | 19.3 | -1.8 | 55.4* | -4.1
Cc1cc(C)nc(/N=C(\N)Nc2ccc(OCc3ccccc3)cc2)n1 | 29.8 | -35.1 | 100.2* | 14.4
COc1ccccc1N1CC=C(c2cccc([N+](=O)[O-])c2)NC1=O | 4.8 | / | / | /
CCn1c2ccccc2c2cc(N)ccc21 | -33.8 | 0.2 | 78.3* | 22.5
C(=N\n1cnnc1)/c1cccc(Oc2ccccc2)c1 | 29.1 | -2.4 | 20.0 | 45.9
O=C(Cn1nc2ccccc2n1)N/N=C/c1cc([N+](=O)[O-])ccc1O | 47.0 | 17.0 | -4.5 | 19.7
COC(=O)c1cc(OC)c(OC)cc1NC(=S)N1CCN(C/C=C/c2ccccc2)CC1 | 31.1 | 13.3 | 99.4* | 16.8
CCOC(=O)C1(Cc2ccc(Cl)cc2)CCN(Cc2cn(CC)nc2C)CC1 | 25.0 | / | / | /
COc1ccc([N+](=O)[O-])c(OC)c1C(=O)NC(=O)Nc1c(F)cc(F)cc1F | -5.2 | / | / | /
CCC(Oc1cc(Cl)ccc1Cl)C(=O)NN1C(=O)C2C3CCC(C3=C(C)C)C2C1=O (configuration not stated) | 86.7* | 0.2 | 98.4* | 18.5
CCOc1ccc(NC(=O)CN(C)CC(=O)Nc2cc(Cl)ccc2C#N)cc1OCC | 24.6 | 9.2 | 86.1* | -19.4
SMILES | CHOP inhibitor | Arbovirus inh | L major viab | WT yeast gro inh
O=C(NC1CC1)c1ccc(F)cc1Cl | 23.9 | 3.5 | -3.9 | 0.9
CCOC(=O)c1ccc(NC(=O)c2cc(OC)c(OC)c(OC)c2Br)cc1 | 24.4 | -0.1 | 73.7* | 30.9
O=C(c1ccc(S(=O)(=O)Nc2ccc(F)cc2)cc1)N1CCN(c2ccccn2)CC1 | 43.8 | 8.3 | 99.3* | 6.0
Cc1ccccc1N1C(=O)CN(Cc2sccc2C)C1=S | 45.8 | -2.6 | 92.8* | 23.7
COC(=O)c1ccccc1NC(=S)N1CCC(N2CCCCC2)CC1 | 5.2 | 4.5 | 73.3* | -15.3
O=C1c2cnc3nc(SCc4cccc(Cl)c4)nn3c2CC2c3ccccc3CCN12 (configuration not stated) | 18.1 | 2.0 | 56.3* | -2.8
Cc1ccccc1Nc1nc(N)nc(COC(=O)c2cccc(S(=O)(=O)N(C)C)c2)n1 | -8.8 | 0.1 | 65.7* | 9.3
